GFP derepression = epigenetic GFP locus derepression in mouse cells | 68,000 tested, 0.09% active | Potency, µM (highest dose often 46.1 µM), inactives show at the top dose GFP derepression (activation) | mouse C127i GFP locus derepression, cytometry, 30 h; also: % of control where 0% means no effect
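Murine C127i mammary cells carrying a silenced, stably integrated CMV-driven GFP reporter were treated with compound for 30 hours at 37 C. After PBS washes, GFP-positive cells were counted by laser-scanning microplate cytometry.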
ALOX15B inhib = inhibitors of human 15-lipoxygenase 2 (ALOX15B). purified 15hLO-2, xylenol orange hydroperoxide absorbance. 110,000 tested, 0.56% active. O15296. Potency, µM (doses to about 57.1 µM), without a hit: top-dose activity change, negative = inhibition, usual class: inhibitors; also: potency is read from the fitted curve at half-maximal effect; % is scaled to controls: 0 for no effect and ±100 for the full control effect; nearly all actives have a fitted effect of over 60% in size
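Purified human 15hLO-2 (50 nM final) preincubated with compounds 15 min at room temperature in 25 mM Hepes pH 7.5, 0.01% Triton X-100, then 45 uM arachidonic acid added for 90 min; hydroperoxide detected via ferrous/xylenol orange, 573/405 nm absorbance ratio.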
15-hLO inh = 15-hLO (ALOX15) enzyme inhibition; purified 15hLO-1, xylenol orange hydroperoxide absorbance; Potency, µM (titrated, usually from 57.1 µM), for the others: top-dose activity change, negative = inhibition, usual class: inhibitors; 74,000 tested, 1.4% active; also: potency is read from the fitted curve at half-maximal effect; % is scaled to controls: 0 for no effect and ±100 for the full control effect; nearly all actives have a fitted effect of over 55% in size
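40 nM 15hLO-1 + cpd, 15 min RT; start w/ 50 uM AA (final), 6 min RT; stop/detect w/ 200 uM XO + 300 uM Fe(II) in 50 mM H2SO4, 30 min; A573/A405. Buffer 25 mM Hepes pH 7.5, 0.01% Triton X-100. No-enzyme wells as negative control.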
HBB splice mod = hemoglobin beta splicing modulation | Potency, µM (titrated, usually from 46.1 µM), for inactives: at the top dose activation, hits mostly activators | 65,000 tested, 0.06% active | HBB splicing reporter cell assay, activation; EGFP reporter with mutant IVS2-654 intron; response scale: normalised to 500 nM splice-correcting PNA; also: potency is read from the fitted curve at half-maximal effect; 0% is about no effect
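HeLa cells stably expressing EGFP interrupted by mutant beta-globin intron 2 (IVS2-654), 500/well in 2% FCS. Treated with compound for 2 days at 37C. Splicing correction scored as total well GFP intensity (488 nm excitation, 500-520 nm emission); 500 nM antisense PNA served as control.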
Tau filament bind = tau filament binding; Potency, µM (series often up to 57.1 µM), for inactives: top-dose activity change, negative = inhibition; recombinant tau filaments, thioflavin S fluorescence, 15 h; filaments grown with octadecylsulfate alongside compound; AID 596; P10636; 71,000 tested, 2% active;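 also: potency is read from the fitted curve at half-maximal effect; % is scaled to controls: 0 for no effect and ±100 for the full control effect; actives lower thioflavin S fluorescence by blocking filaments or displacing dye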
Target sequence (P10636 whole entry, looked up): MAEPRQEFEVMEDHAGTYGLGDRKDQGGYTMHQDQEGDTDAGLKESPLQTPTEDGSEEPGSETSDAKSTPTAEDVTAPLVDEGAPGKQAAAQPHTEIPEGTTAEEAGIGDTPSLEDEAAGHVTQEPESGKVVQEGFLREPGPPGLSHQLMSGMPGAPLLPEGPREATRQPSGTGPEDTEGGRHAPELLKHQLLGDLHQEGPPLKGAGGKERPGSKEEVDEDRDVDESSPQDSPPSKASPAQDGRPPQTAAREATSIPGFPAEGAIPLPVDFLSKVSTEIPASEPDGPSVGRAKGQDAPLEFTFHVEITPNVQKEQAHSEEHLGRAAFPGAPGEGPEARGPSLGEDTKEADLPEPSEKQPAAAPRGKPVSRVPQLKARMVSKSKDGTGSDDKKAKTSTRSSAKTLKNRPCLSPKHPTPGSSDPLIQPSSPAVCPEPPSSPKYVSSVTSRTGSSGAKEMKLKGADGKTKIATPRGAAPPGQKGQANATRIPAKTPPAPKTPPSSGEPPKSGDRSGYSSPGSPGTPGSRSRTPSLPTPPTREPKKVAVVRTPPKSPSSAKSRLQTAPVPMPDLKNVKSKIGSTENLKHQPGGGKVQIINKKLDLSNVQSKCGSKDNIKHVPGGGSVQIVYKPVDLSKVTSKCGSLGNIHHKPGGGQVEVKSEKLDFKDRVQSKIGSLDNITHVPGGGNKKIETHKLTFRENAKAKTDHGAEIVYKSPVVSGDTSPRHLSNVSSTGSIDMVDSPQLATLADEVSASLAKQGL
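Assay mix: 1 uM His-tagged tau, 30 uM sodium octadecylsulfate, thioflavine S dye in HEPES/NaCl/DTT buffer. Compound is added prior to the inducer. Fluorescence after 15 h at 37 C.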
Ub-GFP proteasome = inhibits proteasome, raising ubiquitin-GFP reporter fluorescence. Ubiquitin-GFP reporter cells, proteasome inhibition, GFP fluorescence; response scale: untreated = 0%, 10 µM MG-132 = 100%. Potency, µM (doses to about 45.9 µM), for the others: at the highest dose activation (GFP accumulation), hits mostly activators. 67,000 tested, under 10 active; active = well fitted activation curve with a large enough effect, not every such curve was filed as active; inconclusive = small, poorly fitted or top-dose-only effect, or another doubt; inactive = no such curve, though single readings can be large or run the other way; also: potency is read from the fitted curve at half-maximal effect
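U2OS cells stably expressing ubiquitin(G76V)-GFP, seeded overnight in 0.5% FBS medium, were exposed to compounds (qHTS, 46 uM to 2.9 nM) for 4 hr at 37 °C. GFP-positive cells were counted by laser cytometry (488 ex/515 em), normalized between basal and 10 uM MG-132.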
* = called active by the depositor; i = inactive; ? = inconclusive; . = no result shown; ! = a repeat was not active; [ ] = another dose, or the depositor's remark. Rows were chosen to be rich in hits. Some 2.3% of all compounds tested hit in one or more screens of this group. Unless noted, calls follow the shape of the dose curve; as a rule, active = well fitted curve in the direction sought with a large enough effect; inconclusive = small, poorly fitted or top-dose-only effect, or another doubt; inactive = no such curve, though single readings can be large; an effect the other way counts as inactive or inconclusive.

SMILES | GFP derepression | ALOX15B inhib | 15-hLO inh | HBB splice mod | Tau filament bind | Ub-GFP proteasome
C[C@H]1CCCC2(CC[N+](C)(CCC[N+](C)(C)C)CC2)C1 (some centres undefined) | 2%[9.22 µM] | -2%[11.4 µM] | 6%[11.4 µM] | 0%[9.22 µM] | 0%[11.4 µM] | -2%[9.17 µM]
O=C(/C=C/Nc1ccccc1)c1ccccc1 | . | 13% | . | . | . | .
COc1ccc(OC)c(NC(=O)C2CCCN(S(=O)(=O)c3cccc4nsnc34)C2)c1 (centres undefined) | . | -4% | . | . | . | .
COc1ccc(C(NC(C)=O)c2ccc3cccnc3c2O)c(OC)c1 (centres undefined) | 13µM* | 34% | 30% | -2% | -14% | -3%
CCOC(=O)SC1=N/C(=C\c2ccc(N(C)C)cc2)C(=O)S1 | 0% | ? | -29% | 5% | 3.2µM* | -5%
CCOc1ccccc1CNC(=O)c1cc2occc2n1C | -2% | -25% | 20µM* | -1% | -16% | 6%
CCOC(=O)c1cnc2c(C(=O)OC)cccc2c1NCc1ccco1 | 6% | 2% | -10% | 1% | 13µM* | 2%
COc1cccc(-c2nc(NC3CCNCC3)c3ccccc3n2)c1 | 6%[9.22 µM] | 50% | ? | -2% | -10% | 11%
Cc1ccc2[nH]c(=O)c(C(c3nnnn3CC3CCCO3)N3CCCc4ccccc43)cc2c1 (centres undefined) | 8% | -11% | 1.3µM* | . | 18% | -1%
c1ccc2c(c1)CCN(c1nc3cc4c(cc3s1)OCO4)C2 | 2% | -13% | 10µM* | -2%[57.5 µM] | 1% | -1%
Cc1ccc(C(=O)N2CCN(c3ccc(NC(=S)NC(=O)Cc4ccccc4)cc3)CC2)cc1 | . | 13µM* | . | . | . | .
c1c2c(cc3sc(N4CCOCC4)nc13)OCO2 | -1% | -2% | ? | 0% | -8% | 14%
CCC[C@@H]1C[C@@]1(CCC)C(NC(=O)c1ccccc1)c1cccc(Cl)c1 (some centres undefined) | . | 1% | . | -1% | 60% | .
CCC(c1nnnn1Cc1ccco1)N(CCc1ccccc1)Cc1cc2cc(C)ccc2[nH]c1=O (centres undefined) | 0% | 0% | 16µM* | . | 35% | -3%
CCOCCOCC | . | 6% | 2% | 0% | 7% | .
Cc1c(Cl)cccc1NC(=O)C[C@H]1Sc2ccccc2NC1=O | 3%[9.22 µM] | -5%[11.4 µM] | 2%[11.4 µM] | -1%[9.22 µM] | -14%[11.4 µM] | 2%[9.17 µM]
Cc1ccc(OC2C(O)COC2/C=C/C#Cc2ccc(C(C)(C)C)cc2)cc1 (centres undefined) | . | . | 3.2µM*! | 0%[9.22 µM] | . | .
CCN(CC)c1ccc2cc(-c3nc4ccccc4[nH]3)c(=O)oc2c1 | 0.16µM* | -5% | -2%[11.4 µM] | 0.79µM* | i[11.4 µM] | 0.5µM*
Oc1ccccc1CNc1nc2ccccc2n1CCN1CCCCC1 | -4% | 5% | 13µM* | -1% | 14% | 22%
O=C(Nc1ccc(N2CCCC2)c(Cl)c1)c1ccco1 | -2% | -1% | -24%[11.4 µM] | 0%[0.0738 µM] | 4µM* | 5%[9.17 µM]
N=C1Sc2ccccc2C2=NCCCN12 | 0% | 13µM* | ? | 2% | -7% | 3%
N#Cc1c(-c2ccco2)cc(-c2cccnc2)nc1N | 0% | ? | 7.9µM* | 2%[57.5 µM] | 225% | -1%
CCOC(=O)NC1(NC2CCCCC2)Oc2ccccc2O1 | 0% | -20% | 25µM* | -4% | 0% | -1%
COc1cc(Cl)ccc1NC(=O)COc1ccccc1C(=O)N1CCN(c2ccc(O)cc2)CC1 | 1% | ? | 25µM* | -2% | -27% | -3%
Cc1c(NS(=O)(=O)c2cccs2)c(=O)n(-c2ccccc2)n1C | -1% | 4% | 6% | . | 5% | 3%
SMILES | GFP derepression | ALOX15B inhib | 15-hLO inh | HBB splice mod | Tau filament bind | Ub-GFP proteasome
CCCSc1nnc2c(n1)OC(c1cccn1C)N(C(C)=O)c1ccccc1-2 (centres undefined) | . | 4% | -4% | . | . | .
CCSc1ccccc1C(=O)Nc1cc(C)on1 | 2% | -9% | 13µM* | 0% | -4% | -1%
Nc1c(S(=O)(=O)c2cccc(Cl)c2)c2nc3ccccc3nc2n1/N=C/c1ccc(O)c(O)c1 | 6% | ? | 16µM* | 1% | ? | 1%
Nc1ccccc1-c1nnc(SCc2ccccc2F)[nH]c1=O | -2% | -11% | -4% | -2% | 16µM* | 7%
C1=CC2c3ccccc3NC(c3ccncc3)C2C1 (centres undefined) | 3% | ? | ? | 0%[57.5 µM] | 7.9µM* | -3%
O=C(Nc1ccc2c(c1)Cc1ccccc1-2)[C@@H]1[C@H](C(=O)O)[C@]2(Cl)C(Cl)=C(Cl)[C@@]1(Cl)C2(Cl)Cl | 2%[9.22 µM] | -18%[11.4 µM] | ? | 6%[9.22 µM] | -19%[11.4 µM] | -3%[9.17 µM]
CNS(=O)(=O)c1cccc(C(=O)OCC(=O)C23CC4CC(CC(C4)C2)C3)c1 | . | 0% | . | . | . | .
COc1cc(C2CC(=O)N3CN(Cc4ccco4)CSC3=C2C#N)ccc1OCc1ccccc1 (centres undefined) | . | ? | 6.3µM* | 0% | -11% | -10%
C/C(=N\NC(=O)c1ccncc1)c1ccc2ccccc2c1O | 2%[9.22 µM] | 0%[11.4 µM] | 19%[11.4 µM] | ? | 78%[11.4 µM] | 7%[9.17 µM]
CCOC(=O)OCC1OC(C#Cc2ccccc2)C=CC1OC(=O)OCC (centres undefined) | . | . | -5%[11.4 µM] | -2%[9.22 µM] | . | .
CCCCC(CC)COCC1CO1 (centres undefined) | . | -8% | 2% | 0% | -6% | .
COCCn1c(C)cc(C(=O)CSc2nnc3ccccn23)c1C | 4% | -1% | 4% | -1% | -1% | -9%
Cc1ccccc1-c1cncnc1Nc1ccccc1 | 3%[9.22 µM] | -3% | 8% | -1% | -5% | -5%
COc1ccccc1OCC(=O)Nc1ccc(O)cc1C(=O)O | -3% | 2% | 6% | 0% | -3% | 13%
O=c1c(-c2cccc(Cl)c2)nc2cncnc2n1Cc1ccccc1Cl | 3%[9.22 µM] | 11% | 5% | 1% | 6.3µM* | -3%
CN1CCN([C@@H]2Cc3ccccc3Sc3ccc(Cl)cc32)CC1 | 4% | 43% | -16% | -1% | 8% | -3%
Cc1ccc(Cl)cc1N1CCN(C(=O)CCS(=O)(=O)c2cccc3nonc23)CC1 | 0% | . | -25% | 0% | 13µM* | 0%
CN(CC(=O)O)CC(=O)O | 6%[9.22 µM] | -2%[11.4 µM] | 24%[11.4 µM] | 1%[9.22 µM] | 5%[11.4 µM] | -5%[9.17 µM]
O=C(O)CCn1nnc(-c2cccs2)n1 | 1% | 1% | 9% | . | -6% | 0%
COc1cccc(-c2nccc(NCc3ccccc3)n2)c1 | -2%[9.22 µM] | -1% | 13µM* | -1% | -16% | 2%
Cc1ccc(-c2nc3ncccn3c2Nc2ccc3c(c2)OCO3)o1 | 0% | . | -21% | 0% | 13µM* | -12%
